# Source: PubChem BioAssay (EPA / NIEHS)
# Active and inactive are the calls of the source. How the source made its calls: active means hit-call score of the fitted dose curve at least 0.9, where 1 is the maximum; inactive means score below 0.9.
# Columns and labels:
# Details in all cases: mRNA level, 48 h; actives raise or lower the signal
# [1] = read-out: ABC Transporter (ABCC3), ABCC3 (gene 8714); assay: LTEA_HepaRG_ABCC3: Life Technologies and Expression Analysis (LTEA) Assay for ABC Transporter (ABCC3) using HepaRG (AID 2283462)
# How it was run: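 Differentiated human HepaRG cells exposed 48 h in serum-free induction medium, 0.5% DMSO vehicle, 8-point half-log series to 100 uM in duplicate. ABCC3 mRNA by qRT-PCR, normalised to ACTB, GAPDH, POLR2A; bidirectional fit vs DMSO.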
# [2] = read-out: ABC Transporter (ABCB11), ABCB11 (gene 8647); assay: LTEA_HepaRG_ABCB11: Life Technologies and Expression Analysis (LTEA) Assay for ABC Transporter (ABCB11) using HepaRG (AID 2283463)
# How it was run: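 Using HepaRG cultures held in 0.5% DMSO, chemicals were tested at half-log dilutions from 100 uM for 48 h. Induction or suppression of ABCB11 mRNA, normalized to ACTB, GAPDH and POLR2A, was fitted bidirectionally against vehicle.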
# [3] = read-out: ABC Transporter (ABCC2), ABCC2 (gene 1244); assay: LTEA_HepaRG_ABCC2: Life Technologies and Expression Analysis (LTEA) Assay for ABC Transporter (ABCC2) using HepaRG (AID 2283464)
# How it was run: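 Differentiated HepaRG cells in serum-free induction medium exposed 48 h to eight half-log concentrations up to 100 uM, 0.5% DMSO, in duplicate. ABCC2 mRNA measured by qRT-PCR (TaqMan, Fluidigm), normalized to ACTB, GAPDH and POLR2A. Fitted in both directions against DMSO.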
# [4] = read-out: Broad substrate specificity ATP-binding cassette transporter ABCG2 (Homo sapiens) (UniProt Q9UNQ0); assay: LTEA_HepaRG_ABCG2: Life Technologies and Expression Analysis (LTEA) Assay for ABC Transporter (ABCG2) using HepaRG (AID 2283465)
# How it was run: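 Gene expression of ABCG2 in HepaRG liver cells is quantified by qRT-PCR following 48 h exposure across an eight-point series topping at 100 uM. Values come from bidirectional fitting relative to DMSO vehicle.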
# [5] = read-out: ATP-citrate lyase (ACLY), ACLY (gene 47); assay: LTEA_HepaRG_ACLY: Life Technologies and Expression Analysis (LTEA) Assay for ATP-citrate lyase (ACLY) using HepaRG (AID 2283466)
# How it was run: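 ACLY expression changes in human HepaRG liver cells are quantified by qRT-PCR after 48 h exposure to test chemicals (maximum 100 uM, half-log steps). Values are fitted in both directions relative to 0.5% DMSO vehicle.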
# [6] = read-out: Peroxisomal acyl-coenzyme A oxidase 1 (ACOX1) gene, ACOX1 (gene 51); assay: LTEA_HepaRG_ACOX1: Life Technologies and Expression Analysis (LTEA) Assay for Peroxisomal acyl-coenzyme A oxidase 1 (ACOX1) gene using HepaRG (AID 2283467)
# How it was run: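 Human HepaRG hepatic cultures, 48 h treatment with test chemicals up to 100 uM. ACOX1 expression read by qRT-PCR relative to 0.5% DMSO vehicle.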
# [7] = read-out: Alkaline Phosphatase, Placental (ALPP) gene, ALPP (gene 250); assay: LTEA_HepaRG_ALPP: Life Technologies and Expression Analysis (LTEA) Assay for Alkaline Phosphatase, Placental (ALPP) gene using HepaRG (AID 2283468)
# How it was run: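 HepaRG cells plated 48 h, then exposed in duplicate for 48 h in serum-free induction medium to 8-point half-log series from 100 uM in 0.5% DMSO. ALPP mRNA by TaqMan qRT-PCR, normalized to ACTB/GAPDH/POLR2A; bidirectional fit versus DMSO.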
# [8] = read-out: Bcl-2 (BAD) gene, BAD (gene 572); assay: LTEA_HepaRG_BAD: Life Technologies and Expression Analysis (LTEA) Assay for Bcl-2 (BAD) gene using HepaRG (AID 2283469)
# How it was run: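 Activity values reflect up- or down-regulation of BAD mRNA in human HepaRG hepatic cells treated 48 h in serum-free medium, with eight-point half-log dosing capped at 100 uM and 0.5% DMSO vehicle.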
# [9] = read-out: Bcl-2 (BAX) gene, BAX (gene 581); assay: LTEA_HepaRG_BAX: Life Technologies and Expression Analysis (LTEA) Assay for Bcl-2 (BAX) gene using HepaRG (AID 2283470)
# How it was run: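 Cells were thawed, plated for 48 h, moved to serum-free induction medium and dosed for 48 h (highest concentration 100 uM, half-log steps, 0.5% DMSO). Total RNA was then analysed for BAX expression by qRT-PCR.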
# BCL2L11 (gene 10018) = assay: LTEA_HepaRG_BCL2L11: Life Technologies and Expression Analysis (LTEA) Assay for Bcl-2 (BCL2L11) gene using HepaRG (AID 2283473)
# How it was run: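 Differentiated human HepaRG cells were exposed 48 h in serum-free induction medium to eight half-log concentrations up to 100 uM in 0.5% DMSO, in duplicate. BCL2L11 mRNA was quantified by TaqMan qRT-PCR, normalized to ACTB, GAPDH and POLR2A; induction or repression fitted versus DMSO.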
# [10] = read-out: Apolipoprotein A-V (APOA5) gene, APOA5 (gene 116519); assay: LTEA_HepaRG_APOA5: Life Technologies and Expression Analysis (LTEA) Assay for Apolipoprotein A-V (APOA5) gene using HepaRG (AID 2283474)
# How it was run: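 Differentiated HepaRG cells in serum-free induction medium, exposed 48 h in duplicate to eight half-log concentrations topping at 100 uM (0.5% DMSO). APOA5 mRNA by Fluidigm TaqMan qRT-PCR, normalized to ACTB, GAPDH and POLR2A; bidirectional fit versus DMSO.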
# [11] = read-out: Apoptosis regulator Bcl-2 (Homo sapiens) (UniProt P10415); assay: LTEA_HepaRG_BCL2: Life Technologies and Expression Analysis (LTEA) Assay for Bcl-2 gene using HepaRG (AID 2283475)
# How it was run: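 Plated human HepaRG cells are exposed to test chemicals for 48 h across eight concentrations from 100 uM downward in half-log steps (0.5% DMSO). BCL2 expression is then measured by qRT-PCR with housekeeping normalisation and fitted bidirectionally against vehicle.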
# [12] = read-out: Bcl-2 (BID) gene, BID (gene 637); assay: LTEA_HepaRG_BID: Life Technologies and Expression Analysis (LTEA) Assay for Bcl-2 (BID) gene using HepaRG (AID 2283476)
# How it was run: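 Cells are plated, cultured 48 h, switched to serum-free induction medium, then dosed 48 h (100 uM top, half-log steps, 0.5% DMSO). RNA is isolated and BID expression read by qRT-PCR.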
# Caspase-3 (Homo sapiens) = Caspase-3 (Homo sapiens) (UniProt P42574); assay: LTEA_HepaRG_CASP3: Life Technologies and Expression Analysis (LTEA) Assay for cysteine-aspartic acid protease (CASP3) using HepaRG (AID 2283477)
# Sequence of Caspase-3 (Homo sapiens) (P42574 whole entry, looked up): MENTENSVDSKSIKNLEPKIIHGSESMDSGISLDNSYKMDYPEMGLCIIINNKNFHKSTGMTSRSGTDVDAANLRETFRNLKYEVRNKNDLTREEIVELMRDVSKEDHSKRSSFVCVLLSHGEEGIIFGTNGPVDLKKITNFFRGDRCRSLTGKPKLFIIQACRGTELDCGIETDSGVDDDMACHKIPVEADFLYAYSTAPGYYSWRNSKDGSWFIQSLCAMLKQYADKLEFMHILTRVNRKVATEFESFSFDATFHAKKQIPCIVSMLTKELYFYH
# How it was run: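 Differentiated HepaRG cells, plated 48 h, were treated in duplicate in serum-free induction medium for 48 h with eight half-log concentrations up to 100 uM in 0.5% DMSO. CASP3 mRNA measured by qRT-PCR, normalized to ACTB, GAPDH, POLR2A.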
# [13] = read-out: Cytochrome P450 (CYP24A1), CYP24A1 (gene 1591); assay: LTEA_HepaRG_CYP24A1: Life Technologies and Expression Analysis (LTEA) Assay for Cytochrome P450 (CYP24A1) using HepaRG (AID 2283478)
# How it was run: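 HepaRG cells plated 48 h, then exposed in duplicate in serum-free induction medium for 48 h to 8-point half-log series from 100 uM in 0.5% DMSO. CYP24A1 mRNA by Fluidigm qRT-PCR, normalized to ACTB, GAPDH, POLR2A; bidirectional fit versus DMSO.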
# [14] = read-out: Cytochrome P450 (CYP1A2), CYP1A2 (gene 1544); assay: LTEA_HepaRG_CYP1A2: Life Technologies and Expression Analysis (LTEA) Assay for Cytochrome P450 (CYP1A2) using HepaRG (AID 2283479)
# How it was run: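 Differentiated human HepaRG cells in serum-free induction medium exposed 48 hours in duplicate to 8 half-log concentrations from 100 uM, 0.5% DMSO. CYP1A2 mRNA quantified by qRT-PCR, normalized to ACTB, GAPDH and POLR2A; bidirectional fitting versus DMSO.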
# [15] = read-out: cysteine-aspartic acid protease (CASP8), CASP8 (gene 841); assay: LTEA_HepaRG_CASP8: Life Technologies and Expression Analysis (LTEA) Assay for cysteine-aspartic acid protease (CASP8) using HepaRG (AID 2283480)
# How it was run: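 Concentration-response in duplicate up to 100 uM (half-log steps, 0.5% DMSO) on differentiated HepaRG cultures for 48 h. Expression change of CASP8 mRNA is determined by TaqMan qRT-PCR with housekeeping-gene normalization.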
# [16] = read-out: Cytochrome P450 (CYP2B6), CYP2B6 (gene 1555); assay: LTEA_HepaRG_CYP2B6: Life Technologies and Expression Analysis (LTEA) Assay for Cytochrome P450 (CYP2B6) using HepaRG (AID 2283481)
# How it was run: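 Differentiated human HepaRG cells in serum-free induction medium, dosed in duplicate for 48 h over 8 half-log concentrations topping at 100 uM (0.5% DMSO). CYP2B6 mRNA measured by TaqMan qRT-PCR, normalized to ACTB, GAPDH, POLR2A; bidirectional fit versus DMSO.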
# [17] = read-out: adenosine kinase (ADK) gene, ADK (gene 132); assay: LTEA_HepaRG_ADK: Life Technologies and Expression Analysis (LTEA) Assay for adenosine kinase (ADK) gene using HepaRG (AID 2283471)
# How it was run: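 Following 48 h exposure of HepaRG cells in 0.5% DMSO (top concentration 100 uM, duplicate wells), ADK mRNA induction or suppression was measured by qRT-PCR, normalised to ACTB/GAPDH/POLR2A, and fitted bidirectionally relative to vehicle.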
# [18] = read-out: Alpha-fetoprotein (AFP) gene, AFP (gene 174); assay: LTEA_HepaRG_AFP: Life Technologies and Expression Analysis (LTEA) Assay for Alpha-fetoprotein (AFP) gene using HepaRG (AID 2283472)
# How it was run: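 Chemicals were tested on differentiated HepaRG cells for 48 hours at eight concentrations up to 100 uM, with 0.5% DMSO as vehicle. AFP expression was then quantified by qRT-PCR and analyzed for gain or loss relative to DMSO.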
# Sequence of Broad substrate specificity ATP-binding cassette transporter ABCG2 (Homo sapiens) (Q9UNQ0 whole entry, looked up): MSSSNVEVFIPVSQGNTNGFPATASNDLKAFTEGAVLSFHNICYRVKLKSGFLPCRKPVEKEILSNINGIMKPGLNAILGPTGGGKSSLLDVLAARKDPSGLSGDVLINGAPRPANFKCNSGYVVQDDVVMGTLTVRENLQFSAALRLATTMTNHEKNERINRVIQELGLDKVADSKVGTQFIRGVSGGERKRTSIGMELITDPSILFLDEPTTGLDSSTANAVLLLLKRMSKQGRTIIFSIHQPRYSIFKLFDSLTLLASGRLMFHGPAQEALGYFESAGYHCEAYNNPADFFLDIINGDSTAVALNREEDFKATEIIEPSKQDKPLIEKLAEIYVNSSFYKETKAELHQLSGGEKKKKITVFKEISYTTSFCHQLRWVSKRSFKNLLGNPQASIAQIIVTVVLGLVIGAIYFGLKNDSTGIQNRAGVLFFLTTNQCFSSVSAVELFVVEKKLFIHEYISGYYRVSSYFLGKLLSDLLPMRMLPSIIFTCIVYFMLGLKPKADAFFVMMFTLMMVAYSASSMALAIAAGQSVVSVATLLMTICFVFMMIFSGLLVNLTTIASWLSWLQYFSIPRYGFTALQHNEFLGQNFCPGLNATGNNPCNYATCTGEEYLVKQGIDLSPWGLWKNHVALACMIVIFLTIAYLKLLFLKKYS
# Sequence of Apoptosis regulator Bcl-2 (Homo sapiens) (P10415 whole entry, looked up): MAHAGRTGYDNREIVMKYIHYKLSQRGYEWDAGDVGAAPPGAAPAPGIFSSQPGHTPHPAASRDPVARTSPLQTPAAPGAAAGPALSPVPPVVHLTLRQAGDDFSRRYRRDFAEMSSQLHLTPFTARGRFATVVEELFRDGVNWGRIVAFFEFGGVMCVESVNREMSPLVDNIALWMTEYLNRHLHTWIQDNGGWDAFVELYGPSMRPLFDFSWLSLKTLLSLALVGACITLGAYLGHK
smiles,measurement,setting,value
COc1ccc2cc(S(=O)(=O)N[C@H](CC(=O)N[C@H](Cc3ccc(CN4[C@H](C)CCC[C@@H]4C)cc3)C(=O)N(C)C(C)C)c3ccc4c(c3)OCO4)ccc2c1,AC50,[1],11.2 µM (active)
same,AC50,[2],24.2 µM (active)
same,AC50,[3],16.2 µM (active)
same,outcome,[4],inactive
same,outcome,[5],inactive
same,AC50,[6],20.3 µM (active)
same,AC50,[7],0.741 µM (active)
same,outcome,[8],inactive
same,AC50,[9],81.8 µM (active)
same,AC50,BCL2L11 (gene 10018),84.9 µM (active)
same,outcome,[10],inactive
same,outcome,[11],inactive
same,AC50,[12],21.6 µM (active)
same,AC50,Caspase-3 (Homo sapiens),19.4 µM (active)
same,outcome,[13],inactive
same,AC50,[14],7.93 µM (active)
same,AC50,[15],25.1 µM (active)
same,AC50,[16],11.5 µM (active)
O=c1ccc2ccccc2o1,outcome,[1],inactive
same,outcome,[2],inactive
same,outcome,[3],inactive
same,outcome,[4],inactive
same,outcome,[5],inactive
same,outcome,[7],inactive
same,outcome,[8],inactive
same,outcome,[9],inactive
same,outcome,[17],inactive
same,outcome,[18],inactive
same,outcome,BCL2L11 (gene 10018),inactive
same,outcome,[10],inactive
same,outcome,[11],inactive
same,outcome,[12],inactive
same,outcome,Caspase-3 (Homo sapiens),inactive
same,outcome,[13],inactive
same,outcome,[14],inactive
same,outcome,[15],inactive
same,AC50,[16],40.3 µM (active)
C[C@]12CC[C@@H]3c4ccc(O)cc4CC[C@H]3[C@@H]1CCC2=O,outcome,[1],inactive
same,outcome,[2],inactive
same,outcome,[3],inactive
same,AC50,[4],16.7 µM (active)
same,outcome,[5],inactive
same,outcome,[6],inactive
same,outcome,[7],inactive
same,outcome,[8],inactive
same,outcome,[9],inactive
same,outcome,[17],inactive
same,AC50,[18],26.6 µM (active)
same,outcome,BCL2L11 (gene 10018),inactive
same,outcome,[10],inactive
same,outcome,[11],inactive
same,outcome,[12],inactive
same,outcome,Caspase-3 (Homo sapiens),inactive
same,outcome,[15],inactive
c1ccc2ccccc2c1,outcome,[1],inactive
same,outcome,[2],inactive
same,outcome,[3],inactive
same,outcome,[4],inactive
same,outcome,[5],inactive
same,outcome,[6],inactive
same,outcome,[7],inactive
same,outcome,[8],inactive
same,outcome,[9],inactive
same,outcome,[17],inactive
same,outcome,BCL2L11 (gene 10018),inactive
same,outcome,[10],inactive
same,outcome,[11],inactive
same,outcome,[12],inactive
same,outcome,Caspase-3 (Homo sapiens),inactive
same,outcome,[13],inactive
same,outcome,[14],inactive
same,outcome,[15],inactive
same,AC50,[16],12.1 µM (active)
Clc1cc(Cl)c2c(c1)N=C1CCCCCN1C2,outcome,[1],inactive
same,outcome,[2],inactive
same,outcome,[3],inactive
same,outcome,[4],inactive
same,outcome,[5],inactive
same,outcome,[6],inactive
same,outcome,[7],inactive
same,outcome,[8],inactive
same,outcome,[9],inactive
same,outcome,[17],inactive
same,outcome,BCL2L11 (gene 10018),inactive
same,outcome,[10],inactive
same,outcome,[11],inactive
same,outcome,[12],inactive
same,outcome,Caspase-3 (Homo sapiens),inactive
same,outcome,[13],inactive
same,AC50,[14],2.21 µM (active)
same,outcome,[15],inactive
same,AC50,[16],6.27 µM (active)
CC(C)(C)c1cc(/C=C2\SC(N)=NC2=O)cc(C(C)(C)C)c1O,AC50,[1],50 µM (active)
same,AC50,[2],24.6 µM (active)
same,AC50,[3],27.6 µM (active)
same,outcome,[4],inactive
same,AC50,[5],82 µM (active)
same,AC50,[6],26.1 µM (active)
same,outcome,[7],inactive
same,outcome,[8],inactive
same,outcome,[9],inactive
same,outcome,[18],inactive
same,AC50,BCL2L11 (gene 10018),96.8 µM (active)
same,outcome,[10],inactive
same,AC50,[11],21.1 µM (active)
same,AC50,[12],15.8 µM (active)
same,AC50,Caspase-3 (Homo sapiens),15.8 µM (active)
same,outcome,[13],inactive
same,outcome,[14],inactive
same,AC50,[15],27.8 µM (active)
same,AC50,[16],93.7 µM (active)
